Several values for one entry are separate records, joined by “and”; a condition that tells them apart may be missing. Identical values can stand only once.
Each molecule was assayed against Tyrosine-protein kinase ABL1 (Homo sapiens) (UniProt P00519). Conditions: Compound concentration 20.0 uM, Protein concentration 2.0 uM, Result type QC Liability.
Chain of Tyrosine-protein kinase ABL1 (Homo sapiens) (P00519 whole entry): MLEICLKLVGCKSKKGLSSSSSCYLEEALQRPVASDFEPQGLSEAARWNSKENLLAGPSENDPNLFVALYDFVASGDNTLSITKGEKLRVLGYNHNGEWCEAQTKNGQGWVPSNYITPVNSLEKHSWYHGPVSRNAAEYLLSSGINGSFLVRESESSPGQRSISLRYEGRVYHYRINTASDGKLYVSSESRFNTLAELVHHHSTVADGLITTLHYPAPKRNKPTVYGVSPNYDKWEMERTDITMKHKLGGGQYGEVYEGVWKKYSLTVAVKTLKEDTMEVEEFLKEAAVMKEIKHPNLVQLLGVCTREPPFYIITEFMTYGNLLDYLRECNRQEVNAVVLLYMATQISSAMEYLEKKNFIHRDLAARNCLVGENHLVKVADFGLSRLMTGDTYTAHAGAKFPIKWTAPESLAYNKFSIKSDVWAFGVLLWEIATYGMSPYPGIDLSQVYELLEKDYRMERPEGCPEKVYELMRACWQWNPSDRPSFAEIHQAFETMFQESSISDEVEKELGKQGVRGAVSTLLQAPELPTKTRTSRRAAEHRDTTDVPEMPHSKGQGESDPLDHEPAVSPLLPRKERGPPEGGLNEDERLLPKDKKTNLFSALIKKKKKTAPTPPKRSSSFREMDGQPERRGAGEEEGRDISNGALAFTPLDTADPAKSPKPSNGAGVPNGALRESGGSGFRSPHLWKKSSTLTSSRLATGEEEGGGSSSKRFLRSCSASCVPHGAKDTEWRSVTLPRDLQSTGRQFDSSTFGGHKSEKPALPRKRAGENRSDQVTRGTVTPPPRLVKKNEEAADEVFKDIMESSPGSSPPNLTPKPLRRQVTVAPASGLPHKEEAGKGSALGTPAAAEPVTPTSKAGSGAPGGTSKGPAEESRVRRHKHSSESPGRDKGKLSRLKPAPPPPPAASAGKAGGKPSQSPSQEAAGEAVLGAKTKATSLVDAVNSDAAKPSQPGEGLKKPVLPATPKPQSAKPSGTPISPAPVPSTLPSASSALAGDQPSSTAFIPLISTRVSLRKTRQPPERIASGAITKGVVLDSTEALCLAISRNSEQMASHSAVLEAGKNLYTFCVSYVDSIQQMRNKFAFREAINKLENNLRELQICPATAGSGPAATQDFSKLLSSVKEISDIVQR

SMILES	ΔTm
COc1ccc(S(=O)(=O)N2CCOCC2)cc1Nc1ccc2c(n1)N(C1CCOCC1)[C@H](C)C(=O)N2C	-0.18 °C
CC1CN(CC(=O)N2CC(C)(C)c3nc(CO)c(Cc4ccc(F)cc4)cc32)C(CN2CCOCC2C)CN1 (configuration not stated)	0.01 °C
O=C(O)CCCc1cc2cc(Cl)ccc2n1S(=O)(=O)c1ccc2ncsc2c1	0.34 °C
O=S(=O)(Nc1ccc(C(O)(C(F)(F)F)C(F)(F)F)cc1)c1cccs1	0.41 °C
COC(=O)Nc1nc2c(s1)-c1c(c(-c3cccnc3)nn1-c1ccc(C3(N(C)C)CC3)cc1)CC2	0.57 °C
COc1ccccc1S(=O)(=O)Nc1ccc2c(c1)CN(C)C(=O)N2	0.09 °C
CC(C)(C)OC(=O)CN(Cc1ccc(Cl)cc1)Cc1ccc([N+](=O)[O-])s1	0.48 °C
COc1c(OCCCN2CCOCC2)ccc2c1N=C(NC(=O)c1cnc(N)nc1)N1CCN=C21	0.09 °C
COCCc1ccc(-c2c(C)nc3c(N4CCOCC4)ccnn23)cn1	0.28 °C
COc1cc(OC)cc(-c2cc3cnc(N)nc3nc2NC(=O)NC(C)(C)C)c1	0.36 °C and 1.41 °C
COCCNC1CCC(Nc2cc(-c3csc(NCC4(C#N)CCOCC4)n3)c(Cl)cn2)CC1 (configuration not stated)	0.32 °C
Cc1cc(-c2ccnc(Nc3cnn(C)c3)n2)ccc1CNC(=O)N1CC(OC(C)C)C1	6.49 °C
COCCCS(=O)(=O)c1cc(C)c(-c2ccc(F)c3c2CC[C@H]3Oc2ccc3c(c2)OC[C@H]3CC(=O)O)c(C)c1	0.43 °C
COc1cc2nc([C@@H]3CCCS(=O)(=O)C3)n(C)c2cc1NC(=O)c1cccc(C(C)(F)F)n1	0.81 °C
CN1C(=O)Cc2ccc(-c3ccc(C[C@@H](C#N)NC(=O)[C@@H]4N[C@H]5CC[C@@H]4C5)c(F)c3)cc21	-0.52 °C
CCN(C(=O)c1cc(F)ccc1Oc1cncnc1N1CC2(CCN(C[C@H]3CC[C@H](NS(=O)(=O)CC)CC3)CC2)C1)C(C)C	0.01 °C
CC(C)(C)c1cc(NC(=O)c2csc(Nc3ccccn3)n2)no1	1.84 °C
O=C(Nc1cccc(C(F)(F)F)c1)c1cccc(-n2cc(-c3ccco3)nn2)c1	0.46 °C
CNC(=O)c1ccc2c(c1)ncn2-c1ccc(CC(=O)OC(C)(C)C)cc1	4.4 °C
CNC(=O)c1cc(C(=O)N[C@H]2[C@@H]3COC[C@@H]32)cc2c1O[C@H](CF)[C@H]2c1ccccc1	0.27 °C
CN(C)c1ccc(-c2cc3ncccc3c(OCCCCO)n2)cc1	5.68 °C
O=C(NC[C@@H]1[C@H]2CN(C(=O)OCc3cc(C(F)(F)F)cc(C(F)(F)F)c3)C[C@@H]12)c1ccc2[nH]nnc2c1	-2.53 °C
COc1cc(-c2cncc(-c3ccc(N4CCN(C(C)C)CC4)cc3)c2C)cc(F)c1C(N)=O	1.79 °C

The molecules below were run against Cyclin-dependent kinase 2 (Homo sapiens) (UniProt P24941). Conditions: Compound concentration 20.0 uM, Protein concentration 2.0 uM, Result type QC Liability.

SMILES	ΔTm
O=C1Nc2ccc(I)cc2/C1=C/c1cc(Br)c(O)c(Br)c1	0.35 °C
Cc1cc2ncnn2cc1Nc1ncc2c(n1)n(C1CCOCC1)c(=O)n2C	0.84 °C
CNc1oc(-c2cccc3ccccc23)nc1C#N	0.95 °C
COc1ccc(CSc2nnc(-c3ccc4ncsc4c3)o2)cc1C(F)(F)F	0.54 °C
CC(C)C(=O)N1CCC(c2cn(C)c3ncc(NC(=O)c4cccc(C#N)c4)c(C(F)(F)F)c23)CC1	0.71 °C
COCCN1CCN(CCn2ccc(Nc3ncc4c(n3)-c3c(nn(C)c3-c3ccccc3)C[C@H]4C)n2)CC1	3.1 °C
N#C/C(=C\c1ccc(O)c(O)c1)C(=O)OCCc1cccs1	1.1 °C
CC(=O)N(CCN(C)C)c1ccc(N/C(=C2\C(=O)Nc3cc(Cl)ccc32)c2ccccc2)cn1	3.16 °C
Cc1nc(-c2ccc(C(F)(F)F)cc2)sc1C(=O)NCc1ccc(OC(C)(C)C(=O)O)cc1	0.76 °C
CC(C)N(CCCCOCC(=O)O)c1cnc(-c2ccccc2)c(-c2ccccc2)n1	-0.83 °C
FC(F)c1cncc(-c2ccc3ncc4nnc(C5=CCCOCC5)n4c3c2)c1	0.55 °C
CC(C)c1cnc(NC(=O)Cc2ccccc2)s1	4.66 °C
CCCCOc1c(C(=O)c2c(F)cc(C)cc2F)c[nH]c2nncc1-2	2.95 °C
CCN1C(=O)c2cc(C)ccc2N(C)c2ncccc21	0.32 °C
CCOCCn1cc(C(=O)Nc2ccc(-n3nc(-c4cccnc4)cc3C(F)(F)F)cn2)ccc1=O	-1.4 °C
CC#CCC(C)[C@H](O)/C=C/[C@@H]1[C@H]2C/C(=C/CCCC(=O)O)C[C@H]2C[C@H]1O (some centres not stated)	0.41 °C
COc1ccc(S(=O)(=O)N2CCOCC2)cc1Nc1ccc2c(n1)N(C1CCOCC1)[C@H](C)C(=O)N2C	0.41 °C
CC1CN(CC(=O)N2CC(C)(C)c3nc(CO)c(Cc4ccc(F)cc4)cc32)C(CN2CCOCC2C)CN1 (configuration not stated)	0.68 °C
O=C(O)CCCc1cc2cc(Cl)ccc2n1S(=O)(=O)c1ccc2ncsc2c1	0.24 °C
O=S(=O)(Nc1ccc(C(O)(C(F)(F)F)C(F)(F)F)cc1)c1cccs1	0.73 °C

SMILES	ΔTm
COC(=O)Nc1nc2c(s1)-c1c(c(-c3cccnc3)nn1-c1ccc(C3(N(C)C)CC3)cc1)CC2	0.64 °C
COc1ccccc1S(=O)(=O)Nc1ccc2c(c1)CN(C)C(=O)N2	1.13 °C
CC(C)(C)OC(=O)CN(Cc1ccc(Cl)cc1)Cc1ccc([N+](=O)[O-])s1	0.83 °C
COc1c(OCCCN2CCOCC2)ccc2c1N=C(NC(=O)c1cnc(N)nc1)N1CCN=C21	0.39 °C
COCCc1ccc(-c2c(C)nc3c(N4CCOCC4)ccnn23)cn1	0.2 °C
COc1cc(OC)cc(-c2cc3cnc(N)nc3nc2NC(=O)NC(C)(C)C)c1	0.84 °C and 0.15 °C
COCCNC1CCC(Nc2cc(-c3csc(NCC4(C#N)CCOCC4)n3)c(Cl)cn2)CC1 (configuration not stated)	1.7 °C
Cc1cc(-c2ccnc(Nc3cnn(C)c3)n2)ccc1CNC(=O)N1CC(OC(C)C)C1	1.31 °C
COCCCS(=O)(=O)c1cc(C)c(-c2ccc(F)c3c2CC[C@H]3Oc2ccc3c(c2)OC[C@H]3CC(=O)O)c(C)c1	0 °C
COc1cc2nc([C@@H]3CCCS(=O)(=O)C3)n(C)c2cc1NC(=O)c1cccc(C(C)(F)F)n1	0.09 °C
CN1C(=O)Cc2ccc(-c3ccc(C[C@@H](C#N)NC(=O)[C@@H]4N[C@H]5CC[C@@H]4C5)c(F)c3)cc21	0.33 °C
CCN(C(=O)c1cc(F)ccc1Oc1cncnc1N1CC2(CCN(C[C@H]3CC[C@H](NS(=O)(=O)CC)CC3)CC2)C1)C(C)C	0.94 °C
CC(C)(C)c1cc(NC(=O)c2csc(Nc3ccccn3)n2)no1	0.49 °C
O=C(Nc1cccc(C(F)(F)F)c1)c1cccc(-n2cc(-c3ccco3)nn2)c1	0.62 °C
CNC(=O)c1ccc2c(c1)ncn2-c1ccc(CC(=O)OC(C)(C)C)cc1	0.07 °C
CNC(=O)c1cc(C(=O)N[C@H]2[C@@H]3COC[C@@H]32)cc2c1O[C@H](CF)[C@H]2c1ccccc1	0.34 °C
CN(C)c1ccc(-c2cc3ncccc3c(OCCCCO)n2)cc1	0.73 °C
O=C(NC[C@@H]1[C@H]2CN(C(=O)OCc3cc(C(F)(F)F)cc(C(F)(F)F)c3)C[C@@H]12)c1ccc2[nH]nnc2c1	-9.8 °C
COc1cc(-c2cncc(-c3ccc(N4CCN(C(C)C)CC4)cc3)c2C)cc(F)c1C(N)=O	0.61 °C

From ChEMBL document CHEMBL5308504, “Tm Shift (DSF) assay results for EUbOPEN Chemogenomics Library” (2023)
